Test results: PubChem BioAssay AID1159580 (chemical genetic matrix, 2015)
The whole screen tested about 5,500 compounds, of which about 2,000 (36%) were called active. Inconclusive results (about 18%) are left out. Cut-off read from the data, not from the text of the source: active = normalized growth mostly below about 0.91 (no sharp cut-off); inconclusive = no clear call, values can overlap the other calls; inactive = mostly above about 0.92. Some of the results follow.

Experiment: chemical genetic growth profiling, strain panel (AID 1159580);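 note: tested at 20 µM; growth read once vehicle control cultures reached saturation at 30 °C; 1 = growth at the plate median or of vehicle wells; lower values mean less growth of the strain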
Conditions: growth OD
[1] = S. cerevisiae deletion strains, locus YHR030C, strain SLT2, stronger effect = lower value
[2] = S. cerevisiae deletion strains, locus YHR079C, strain IRE1, stronger effect = lower value
[3] = S. cerevisiae deletion strains, locus YJL095W, strain BCK1, stronger effect = lower value
[4] = S. cerevisiae deletion strains, locus YJR066W, strain TOR1, stronger effect = lower value
[5] = S. cerevisiae deletion strains, locus YLR113W, strain HOG1, stronger effect = lower value
[6] = S. cerevisiae deletion strains, locus YNL183C, strain NPR1, stronger effect = lower value
[7] = S. cerevisiae deletion strains, locus YOR231W, strain MKK1, stronger effect = lower value
[8] = S. cerevisiae deletion strains, locus YPL256C, strain CLN2, stronger effect = lower value
[9] = S. cerevisiae deletion strains, locus YAL013W, strain DEP1, stronger effect = lower value
[10] = S. cerevisiae deletion strains, locus YGR078C, strain PAC10, stronger effect = lower value
[11] = S. cerevisiae deletion strains, locus YNL128W, strain TEP1, stronger effect = lower value
[12] = S. cerevisiae deletion strains, locus YPL241C, strain CIN2, stronger effect = lower value

Measured: normalized growth

CN1CCCC(n2nc(Cc3ccc(Cl)cc3)c3ccccc3c2=O)CC1 (stereo unspecified)
active: S. cerevisiae deletion strains, locus YDR137W, strain rgp1, stronger effect = lower value 1.25 [resistant]
inactive: S. cerevisiae deletion strains, locus YAL021C, strain ccr4, stronger effect = lower value 1.01 | S. cerevisiae deletion strains, locus YAL026C, strain drs2, stronger effect = lower value 1 | S. cerevisiae deletion strains, locus YAL030W, strain snc1, stronger effect = lower value 0.999 | S. cerevisiae deletion strains, locus YBL061C, strain skt5, stronger effect = lower value 1 | S. cerevisiae deletion strains, locus YBR009C, strain hhf1, stronger effect = lower value 0.93 | S. cerevisiae deletion strains, locus YBR023C, strain chs3, stronger effect = lower value 1.02 | S. cerevisiae deletion strains, locus YBR171W, strain sec66, stronger effect = lower value 0.989 | S. cerevisiae deletion strains, locus YBR231C, strain swc5, stronger effect = lower value 0.984 | S. cerevisiae deletion strains, locus YBR279W, strain paf1, stronger effect = lower value 1.02 | S. cerevisiae deletion strains, locus YCL011C, strain gbp2, stronger effect = lower value 0.989 | S. cerevisiae deletion strains, locus YCL016C, strain dcc1, stronger effect = lower value 1.04 | S. cerevisiae deletion strains, locus YCL061C, strain MRC1, stronger effect = lower value 0.968 | S. cerevisiae deletion strains, locus YCL069W, strain vba3, stronger effect = lower value 0.988 | S. cerevisiae deletion strains, locus YCR088W, strain abp1, stronger effect = lower value 0.991 | S. cerevisiae deletion strains, locus YDL005C, strain med2, stronger effect = lower value 0.999 | S. cerevisiae deletion strains, locus YDL040C, strain nat1, stronger effect = lower value 1 | S. cerevisiae deletion strains, locus YDR001C, strain nth1, stronger effect = lower value 1 | S. cerevisiae deletion strains, locus YDR069C, strain doa4, stronger effect = lower value 0.996 | S. cerevisiae deletion strains, locus YDR159W, strain sac3, stronger effect = lower value 0.912 | S. cerevisiae deletion strains, locus YDR195W, strain ref2 0.972 | S. cerevisiae deletion strains, locus YDR297W, strain sur2, stronger effect = lower value 0.99 | S. cerevisiae deletion strains, locus YDR334W, strain swr1, stronger effect = lower value 0.981 | S. cerevisiae deletion strains, locus YDR335W, strain msn5, stronger effect = lower value 1.01 | S. cerevisiae deletion strains, locus YDR392W, strain spt3, stronger effect = lower value 0.772 | S. cerevisiae deletion strains, locus YEL003W, strain gim4, stronger effect = lower value 0.948 | S. cerevisiae deletion strains, locus YEL037C, strain rad23, stronger effect = lower value 0.992 | S. cerevisiae deletion strains, locus YEL061C, strain CIN8 (second series), stronger effect = lower value 0.983 | S. cerevisiae deletion strains, locus YER015W, strain faa2, stronger effect = lower value 0.966 | S. cerevisiae deletion strains, locus YER016W, strain bim1, stronger effect = lower value 1.03 | S. cerevisiae deletion strains, locus YER111C, strain swi4, stronger effect = lower value 1.01 | S. cerevisiae deletion strains, locus YER155C, strain BEM2 (second series), stronger effect = lower value 0.884 | S. cerevisiae deletion strains, locus YFR010W, strain ubp6, stronger effect = lower value 0.941 | S. cerevisiae deletion strains, locus YGL167C, strain pmr1, stronger effect = lower value 0.982 | S. cerevisiae deletion strains, locus YGL173C, strain kem1, stronger effect = lower value 0.964 | S. cerevisiae deletion strains, locus YGL227W, strain vid30, stronger effect = lower value 1 | S. cerevisiae deletion strains, locus YGL240W, strain doc1, stronger effect = lower value 0.942 | S. cerevisiae deletion strains, locus YGL253W, strain hxk2, stronger effect = lower value 1.02 | S. cerevisiae deletion strains, locus YHR013C, strain ard1, stronger effect = lower value 0.994 | S. cerevisiae deletion strains, locus YHR027C, strain rpn1, stronger effect = lower value 0.944 | [1] 1.03 | [2] 1.02 | S. cerevisiae deletion strains, locus YHR142W, strain chs7, stronger effect = lower value 1.02 | S. cerevisiae deletion strains, locus YJL092W, strain hpr5, stronger effect = lower value 0.981 | S. cerevisiae deletion strains, locus YJL095W, strain BCK1 (second series), stronger effect = lower value 0.996 | [3] 0.979 | S. cerevisiae deletion strains, locus YJL115W, strain asf1, stronger effect = lower value 1.02 | S. cerevisiae deletion strains, locus YJL129C, strain trk1, stronger effect = lower value 1.07 | S. cerevisiae deletion strains, locus YJL154C, strain vps35, stronger effect = lower value 0.992 | S. cerevisiae deletion strains, locus YJL164C, strain tpk1, stronger effect = lower value 0.964 | S. cerevisiae deletion strains, locus YJL166W, strain qcr8, stronger effect = lower value 0.96 | S. cerevisiae deletion strains, locus YJL187C, strain SWE1, stronger effect = lower value 1.01 | [4] 0.99 | S. cerevisiae deletion strains, locus YKL160W, strain elf1, stronger effect = lower value 1.04 | S. cerevisiae deletion strains, locus YKR026C, strain gcn3, stronger effect = lower value 0.995 | S. cerevisiae deletion strains, locus YKR091W, strain srl3, stronger effect = lower value 1 | S. cerevisiae deletion strains, locus YLL001W, strain dnm1, stronger effect = lower value 0.958 | S. cerevisiae deletion strains, locus YLL026W, stronger effect = lower value 1 | S. cerevisiae deletion strains, locus YLL041C, strain sdh2, stronger effect = lower value 0.99 | S. cerevisiae deletion strains, locus YLR027C, strain aat2, stronger effect = lower value 1.01 | [5] 0.975 | S. cerevisiae deletion strains, locus YLR221C, strain rsa3, stronger effect = lower value 0.954 | S. cerevisiae deletion strains, locus YLR258W, strain gsy2, stronger effect = lower value 1.02 | S. cerevisiae deletion strains, locus YLR262C, strain YPT6 (second series), stronger effect = lower value 1.06 | S. cerevisiae deletion strains, locus YLR320W, strain mms22, stronger effect = lower value 0.905 | S. cerevisiae deletion strains, locus YLR342W, strain FKS1, stronger effect = lower value 1 | S. cerevisiae deletion strains, locus YLR357W, strain rsc2, stronger effect = lower value 0.949 | S. cerevisiae deletion strains, locus YLR370C, strain arc18, stronger effect = lower value 1.02 | S. cerevisiae deletion strains, locus YLR384C, strain iki3, stronger effect = lower value 0.996 | S. cerevisiae deletion strains, locus YML120C, strain ndi1, stronger effect = lower value 0.95 | S. cerevisiae deletion strains, locus YMR058W, strain fet3, stronger effect = lower value 0.961 | S. cerevisiae deletion strains, locus YMR125W, strain sto1, stronger effect = lower value 0.983 | S. cerevisiae deletion strains, locus YMR129W, stronger effect = lower value 1 | S. cerevisiae deletion strains, locus YMR205C, strain PFK2, stronger effect = lower value 0.981 | S. cerevisiae deletion strains, locus YMR231W, strain pep5, stronger effect = lower value 1 | S. cerevisiae deletion strains, locus YNL071W, strain lat1, stronger effect = lower value 0.993 | [6] 0.975 | S. cerevisiae deletion strains, locus YNL209W, strain ssb2, stronger effect = lower value 0.993 | S. cerevisiae deletion strains, locus YNL248C, strain rpa49, stronger effect = lower value 1 | S. cerevisiae deletion strains, locus YNL322C, strain KRE1 (second series), stronger effect = lower value 1.01 | S. cerevisiae deletion strains, locus YNR049C, strain mso1, stronger effect = lower value 1 | S. cerevisiae deletion strains, locus YOR001W, strain rrp6, stronger effect = lower value 0.902 | S. cerevisiae deletion strains, locus YOR070C, strain gyp1, stronger effect = lower value 1.01 | S. cerevisiae deletion strains, locus YOR080W, strain dia2, stronger effect = lower value 0.98 | S. cerevisiae deletion strains, locus YOR083W, strain WHI5, stronger effect = lower value 0.966 | S. cerevisiae deletion strains, locus YOR106W, strain vam3, stronger effect = lower value 0.993 | [7] 0.993 | S. cerevisiae deletion strains, locus YOR265W, strain rbl2, stronger effect = lower value 0.998 | S. cerevisiae deletion strains, locus YOR270C, strain vph1, stronger effect = lower value 0.93 | S. cerevisiae deletion strains, locus YOR290C, strain snf2, stronger effect = lower value 1.01 | S. cerevisiae deletion strains, locus YPL051W, strain arl3, stronger effect = lower value 1.05 | S. cerevisiae deletion strains, locus YPL078C, strain atp4, stronger effect = lower value 1.01 | S. cerevisiae deletion strains, locus YPL106C, strain sse1, stronger effect = lower value 1.08 | S. cerevisiae deletion strains, locus YPL240C, strain hsp82, stronger effect = lower value 1 | [8] 1.01

O=C1CCO1
inactive: [1] 0.984 | [2] 0.99 | [3] 0.999 | [4] 0.946 | [5] 0.942 | [6] 0.951 | [7] 0.996 | [8] 0.992

CC1(C)/C(=N/OC(=O)c2cccc(C(F)(F)F)c2)[C@]2(C)CCC1C2
inactive: [9] 1.01 | S. cerevisiae deletion strains, locus YBR229C, strain ROT2, stronger effect = lower value 1.01 | S. cerevisiae deletion strains, locus YDL101C, strain DUN1, stronger effect = lower value 1.04 | S. cerevisiae deletion strains, locus YDL134C, strain PPH21, stronger effect = lower value 1 | S. cerevisiae deletion strains, locus YDR150W, strain NUM1, stronger effect = lower value 0.989 | S. cerevisiae deletion strains, locus YEL061C, strain CIN8, stronger effect = lower value 1.04 | [10] 0.996 | S. cerevisiae deletion strains, locus YGR229C, strain SMI1, stronger effect = lower value 0.999 | [1] 0.88 | S. cerevisiae deletion strains, locus YHR087W, strain rtc3, stronger effect = lower value 0.99 | S. cerevisiae deletion strains, locus YJR043C, strain POL32, stronger effect = lower value 0.978 | S. cerevisiae deletion strains, locus YJR075W, strain HOC1, stronger effect = lower value 0.979 | S. cerevisiae deletion strains, locus YKL190W, strain CNB1, stronger effect = lower value 1.01 | S. cerevisiae deletion strains, locus YLR039C, strain RIC1, stronger effect = lower value 0.977 | S. cerevisiae deletion strains, locus YLR058C, strain SHM2 (second series), stronger effect = lower value 1.01 | S. cerevisiae deletion strains, locus YLR085C, strain ARP6, stronger effect = lower value 1 | S. cerevisiae deletion strains, locus YLR262C, strain YPT6, stronger effect = lower value 0.964 | S. cerevisiae deletion strains, locus YMR219W, strain ESC1, stronger effect = lower value 0.987 | S. cerevisiae deletion strains, locus YMR263W, strain SAP30, stronger effect = lower value 0.967 | S. cerevisiae deletion strains, locus YMR307W, strain GAS1, stronger effect = lower value 0.741 | [11] 1.01 | S. cerevisiae deletion strains, locus YNL153C, strain GIM3, stronger effect = lower value 0.963 | S. cerevisiae deletion strains, locus YNL298W, strain CLA4 (second series), stronger effect = lower value 0.987 | S. cerevisiae deletion strains, locus YNL322C, strain KRE1, stronger effect = lower value 1.02 | S. cerevisiae deletion strains, locus YNR030W, strain Alg12, stronger effect = lower value 1.01 | S. cerevisiae deletion strains, locus YOL006C, strain TOP1, stronger effect = lower value 0.898 | S. cerevisiae deletion strains, locus YPL055C, strain LGE1, stronger effect = lower value 1 | [12] 1.01 | S. cerevisiae deletion strains, locus YPR135W, strain CTF4, stronger effect = lower value 1.06 | S. cerevisiae strains, strain wild type, stronger effect = lower value 0.999
active: S. cerevisiae deletion strains, locus YML094W, strain GIM5, stronger effect = lower value 1.18 [resistant]

NC(=NCCC[C@H](N)C(=O)O)NO
inactive: [9] 1.03 | S. cerevisiae deletion strains, locus YAL040C, strain CLN3, stronger effect = lower value 1 | S. cerevisiae deletion strains, locus YCL061C, strain MRC1 (second series), stronger effect = lower value 1.01 | S. cerevisiae deletion strains, locus YDR363W, strain ESC2, stronger effect = lower value 1.02 | S. cerevisiae deletion strains, locus YER002W, strain NOP16, stronger effect = lower value 1.01 | [10] 1.02 | [11] 1 | S. cerevisiae deletion strains, locus YNL175C, strain NOP13, stronger effect = lower value 1 | S. cerevisiae deletion strains, locus YNL197C, strain WHI3, stronger effect = lower value 1.01 | S. cerevisiae deletion strains, locus YNL224C, strain SQS1, stronger effect = lower value 0.992 | S. cerevisiae deletion strains, locus YOR083W, strain WHI5 (second series), stronger effect = lower value 1.01 | [12] 1.01
